Assay results as given in the supplement of paper PMC9844399.
Structures can show the parent of a compound that is named as a salt.

Test system: HeLa
Test: nuclear count per well, robust Z-score vs DMSO; higher = more cells (less toxicity)
Settings: 10 µM; 6 h
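For MALAT1 nuclear FISH intensity, robust Z-score vs DMSO in this document: High-content confocal imaging of branched-DNA amplified FISH in 384-well plates, Hoechst-defined nuclei, score is well value minus plate DMSO median over DMSO robust SD, four wells per compound.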
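For nuclear count per well, robust Z-score vs DMSO in this document: Hoechst-stained nuclei counted by automated confocal imaging of four fields per well in 384-well plates, with the robust Z-score based on the per-plate DMSO median and robust SD.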

| Structure (SMILES) | nuclear count per well |
| --- | --- |
| CC1(C)O[C@@H]2C[C@H]3[C@@H]4CCC5=CC(=O)C=C[C@]5(C)[C@@]4(F)[C@@H](O)C[C@]3(C)[C@]2(C(=O)CO)O1 [Triamcinolone Acetonide] | 0.175 |
| O=Nc1c(-c2c(O)[nH]c3ccccc23)[nH]c2ccccc12 [Indirubin-3'-monoxime] | -0.0877 |
| CNC(C)C1CCC(N)C(OC2C(N)CC(N)C(OC3OCC(C)(O)C(NC)C3O)C2O)O1 (stereo not drawn) [Gentamycin Sulfate] | -0.303 |
| Cc1onc(-c2ccccc2)c1C(=O)N[C@@H]1C(=O)N2[C@@H]1SC(C)(C)[C@@H]2C(=O)O [Oxacillin sodium salt monohydrate] | 0.042 |
| CC(O)(P(=O)(O)O)P(=O)(O)O [Etidronate Disodium] | -0.519 |

Test system: HeLa
Test: MALAT1 nuclear FISH intensity, robust Z-score vs DMSO; higher = more nuclear MALAT1 lncRNA, active = -3 or less
Settings: 10 µM; 6 h

| Structure (SMILES) | MALAT1 nuclear FISH intensity |
| --- | --- |
| COc1nc(N)nc2c1ncn2[C@@H]1O[C@H](CO)[C@@H](O)[C@@H]1O [Nelarabine] | 0.301 (inactive) |
| CC(C)[C@H](N)C(=O)OCC(CO)OCn1cnc2c(=O)nc(N)[nH]c21 (stereo partly drawn) | -0.522 (inactive) |
| CC(C)C[C@H](NC(=O)[C@@H](Cc1c[nH]c2ccccc12)NC(=O)[C@H](Cc1ccc(O)cc1)NC(=O)[C@H](CO)NC(=O)[C@H](Cc1c[nH]c2ccccc12)NC(=O)[C@H](Cc1cnc[nH]1)NC(=O)[C@@H]1CCC(=O)N1)C(=O)N[C@@H](CCCN=C(N)N)C(=O)N1CCC[C@H]1C(=O)NCC(N)=O [Triptorelin Acetate] | -1.14 (inactive) |
| CCC[C@H](N[C@H]1CCc2cc(F)cc(F)c2C1)C(=O)Nc1cn(C(C)(C)CNCC(C)(C)C)cn1 | -0.158 (inactive) |
| Cc1cccn2c(=O)c(-c3nnn[nH]3)cnc12 [Pemirolast Potassium] | -0.397 (inactive) |
| OC(Cn1cncn1)(Cn1cncn1)c1ccc(F)cc1F [Fluconazole] | -1.32 (inactive) |
| C[C@]12C=CC(=O)N[C@@H]1CC[C@@H]1[C@@H]2CC[C@]2(C)[C@@H](C(=O)Nc3cc(C(F)(F)F)ccc3C(F)(F)F)CC[C@@H]12 [Dutasteride] | -0.729 (inactive) |
| CCOC(=O)C1=C(COCCN)NC(C)=C(C(=O)OC)C1c1ccccc1Cl (stereo not drawn) [Amlodipine] | 0.523 (inactive) |
| C[C@@H]1C[C@H]2[C@@H]3CCC4=CC(=O)C=C[C@]4(C)[C@@]3(Cl)[C@@H](O)C[C@]2(C)[C@@]1(OC(=O)c1ccco1)C(=O)CCl [Mometasone Furoate] | 0.299 (inactive) |
| CCC[C@H](N[C@@H](C)C(=O)N1[C@H](C(=O)O)C[C@@H]2CCCC[C@@H]21)C(=O)OCC [Perindopril Erbumine] | 1.69 (inactive) |
| Cc1ccc(N(CC2=NCCN2)c2cccc(O)c2)cc1 [Phentolamine hydrochloride] | 0.687 (inactive) |
| NCC(=O)CCC(=O)O | -0.311 (inactive) |
| O=C(O)CN1C(=O)c2cccc3cccc(c23)C1=O [Alrestatin] | -1.51 (inactive) |
| NS(=O)(=O)c1cc2c(cc1Cl)NCNS2(=O)=O [Hydrochlorothiazide] | -1.71 (inactive) |
| CCCCCCOC(=O)[C@]1(O)C[C@@H]2O[C@@]1(C)n1c3ccccc3c3c4c(c5c6ccccc6n2c5c31)C(=O)NC4 | -2.21 (inactive) |
| NC(=S)c1ccccc1 [Thiobenzamide] | -1.8 (inactive) |
| OC[C@H]1O[C@@H](O[C@@H]2[C@@H](CO)OC(O)(CO)[C@H]2O)[C@H](O)[C@@H](O)[C@H]1O (mixture of isomers) [Lactulose] | -0.821 (inactive) |
| Clc1ccc(C(c2ccc(Cl)cc2)[n+]2ccn(CC(OCc3ccc(Cl)cc3Cl)c3ccc(Cl)cc3Cl)c2)cc1 (stereo not drawn) [Calmidazolium chloride] | -1.68 (inactive) |
| CCCCCCCCC#CCC#CCC#CCCCC(=O)O [5,8,11-Eicosatriynoic acid] | -0.729 (inactive) |
| CCCCC[C@H](O)/C=C/[C@H]1C(=O)C=C[C@@H]1C/C=C\CCCC(=O)O [Prostaglandin J2] | -0.999 (inactive) |
| Nc1cc(-c2ccncc2)c[nH]c1=O [Amrinone] | -0.625 (inactive) |
| N[C@@H](C(=O)N[C@@H]1C(=O)N2C(C(=O)O)=C(Cl)CS[C@H]12)c1ccccc1 [Cefaclor] | 1.19 (inactive) |
| CN1CCC(=C2c3ccccc3CC(=O)c3sccc32)CC1 | 0.0682 (inactive) |
